Data reported in PubChem BioAssay AID492992 (Johns Hopkins Ion Channel Center, 2010).
Out of some 4,900 compounds screened, about 2,100 (43%) were called active.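 The calls were made as follows: active = thallium signal inhibited by more than 5 SD of the compound-free buffer control wells, on both duplicate plates; inactive = the rest.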 The set was probably picked from earlier hits. These entries were drawn from the full list.

The compounds below were run against Potassium channel subfamily K member 9 (Homo sapiens) (UniProt Q9NPC2) (assay: KCNK9 potassium channel inhibitors, confirmation, HEK293 cells, thallium flux, duplicate (AID 492992;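 as to inhibition: 0% = assay buffer control wells without compound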)). Conditions: FluxOR thallium flux fluorescence, at 10 µM; stronger effect = higher value.
Potassium channel subfamily K member 9 (Homo sapiens), sequence (Q9NPC2 whole entry, looked up): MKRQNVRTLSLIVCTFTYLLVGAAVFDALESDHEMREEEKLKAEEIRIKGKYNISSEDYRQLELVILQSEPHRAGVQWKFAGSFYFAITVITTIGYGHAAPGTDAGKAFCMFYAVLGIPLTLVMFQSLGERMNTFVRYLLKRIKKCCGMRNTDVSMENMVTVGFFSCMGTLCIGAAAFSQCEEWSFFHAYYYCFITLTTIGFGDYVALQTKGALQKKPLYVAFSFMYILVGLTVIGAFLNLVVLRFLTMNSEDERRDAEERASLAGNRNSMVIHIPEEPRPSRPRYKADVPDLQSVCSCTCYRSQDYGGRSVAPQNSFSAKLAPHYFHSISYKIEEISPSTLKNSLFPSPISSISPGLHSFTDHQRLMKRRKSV

Compound | inhibition
CCCC(=O)n1nc(NCc2ccc(OC)cc2)nc1NCc1ccc(OC)cc1 | inactive
CCOc1ccc(C2c3[nH]c4ccccc4c3CCN2Cc2cccn2-c2ncccn2)cc1 (centres undefined) | 35% (active)
CCOc1ccc2[nH]c(=O)c(CN(Cc3nnnn3CCc3ccccc3)CC3CCCO3)cc2c1 (centres undefined) | 32% (active)
Cc1ccc(C(=O)/C=C/c2c(C)nn(-c3ccccc3)c2Cl)cc1 | inactive
CCCCCCCCn1c2c(c(=N)c3c1CCC3)CCCC2 | 62.5% (active)
Fc1ccc(Cn2nnnc2C(c2cccs2)N2CCCCCC2)cc1 (centres undefined) | 49% (active)
Cc1cccc(NC(=O)CN2CCCN(S(=O)(=O)c3ccc(Br)s3)CC2)c1 | inactive
COc1cccc(C(=O)NCCSc2ccc(Br)cc2)c1 | inactive
COc1ccc(OC)c(C(=O)c2coc3ccc(OC)cc23)c1 | 47% (active)
COc1ccc(C(CCN(Cc2ccc(OC)c(OC)c2)C(=O)CCl)c2ccccc2)cc1 (centres undefined) | 36% (active)
CCOC(=O)C1=C(C)Nc2sc(C(=O)c3ccc(Br)cc3)c(N)c2C1c1ccc(C(=O)OC)cc1 (centres undefined) | 31% (active)
O=C1/C(=C/c2ccc(F)cc2)SC(=S)N1NS(=O)(=O)c1ccccc1 | inactive
Cc1cc(C)cc(OCC(=O)Nc2cc(NC(=O)COc3cc(C)cc(C)c3)cc(C(=O)O)c2)c1 | inactive
Cc1ccnc(N2CCN(C(=O)CSc3nc4ccccc4nc3N3CCCCC3)CC2)c1 | inactive
O=[N+]([O-])/C=C/c1ccc2c(ccn2Cc2ccccc2)c1 | inactive
COc1ccc(-c2nc(CCNC(=O)c3ccc(Br)o3)cs2)cc1 | 28.5% (active)
O=C(Oc1ccc(Br)cc1C(=S)N1CCOCC1)c1cccc([N+](=O)[O-])c1 | 50% (active)
CCCCN(CC)C(=O)C1CCCN(S(=O)(=O)c2cccc3nsnc23)C1 (centres undefined) | inactive
O=C1CC(NNc2ccccc2)C(=O)N1c1cccc(Cl)c1 (centres undefined) | inactive
Cc1ccc2c(c1)N(C(=O)CCC(=O)N1CCc3ccccc3C1)CCO2 | inactive
O=C(COC(=O)c1c2c(nc3ccccc13)CCCC2)c1ccc(Br)s1 | inactive
COc1ccc(CCNC(=O)c2ccccc2OCc2ccccc2)cc1 | 64% (active)

Compound | inhibition
O=C(Nc1ccc(Oc2ccccc2)cc1)c1ccco1 | 50.5% (active)
COc1ccc(C(=O)NN2C(=O)C3C(c4ccccc4)C=CC(c4ccccc4)C3C2=O)cc1 (centres undefined) | inactive
C=CCOc1ccc(/C=N/NC(=O)C(C)Sc2ccccn2)cc1OCC (centres undefined) | 46.5% (active)
COc1ccc(C(=O)Nc2ccccc2C(=O)N/N=C/c2ccccc2OC)cc1 | 36.5% (active)
CCOC(=O)N1CCN(C(=O)COc2ccc3oc4c(c3c2)CCCC4)CC1 | inactive
CCN(CC)C(=O)CC1(c2ccccc2OC)CCOC(C(C)C)C1 (centres undefined) | 36.5% (active)
O=C(N/N=C/c1ccccn1)c1cccc(NC(=O)c2ccc(Cl)cc2)c1 | 48% (active)
O=C(CSCc1ccc(Br)cc1)Nc1ccc(S(=O)(=O)N2CCCCCC2)cc1 | inactive
COc1ccccc1NC(=O)CSc1nc2sc(C)c(C)c2c(=O)n1Cc1ccco1 | 48.5% (active)
O=C(Nc1ccc(Br)c2cccnc12)c1ccc(Cn2cc([N+](=O)[O-])cn2)o1 | inactive
O=S(=O)(Nc1cccc(Oc2ccc(Cl)cc2)n1)c1ccc(F)cc1 | inactive
O=C1c2ccccc2C2=Nc3ccccc3SC(c3ccccc3F)C12 (centres undefined) | 50% (active)
COc1ccc(C(C)=O)cc1COc1ccc(Cl)c(C)c1 | 46% (active)
CC1=C/C(=N\OS(=O)(=O)c2ccccc2)C=CC1=O | inactive
O=C1N=C2SCCN2/C1=C\c1c(Cl)cccc1Cl | inactive
Cc1ccc(OS(=O)(=O)c2ccc(-c3csc(C)n3)s2)c(C)c1 | inactive
COc1cc(Cl)c(C)cc1NC(=O)CSc1nnc(-c2ccco2)n1CC(C)C | 41.5% (active)
O=C(CNCCC1=CCCCC1)Nc1ccccc1N1CCCCCC1 | 51.5% (active)
Clc1ccc(Cl)c(Oc2ccc(Oc3nc(Cl)ccc3Cl)cc2)n1 | inactive
CCOC(=O)[C@@H]1[C@H]2COc3ccc(Br)cc3[C@H]2N2C(=O)N(c3ccc(Cl)cc3)C(=O)[C@@]12C | 56.5% (active)
CCCN1C(=O)C(Cc2nc3ccccc3c(=O)n2-c2ccccc2)c2cc(C)ccc21 (centres undefined) | 47% (active)
COc1ccccc1/C=C/C=N/n1c(-c2ccc(Cl)cc2Cl)n[nH]c1=S | inactive

Compound | inhibition
O=C(Nc1nnc(SCc2ccc(Cl)cc2Cl)s1)C1COc2ccccc2O1 (centres undefined) | inactive
O=C1c2ccccc2S(=O)(=O)N1CC(O)Cn1c2ccccc2c2ccccc21 (centres undefined) | 28% (active)
COc1cc(Cl)ccc1OCc1cc(C(=O)N2CC[C@@H]3CCCC[C@H]3C2)no1 | inactive
COc1cc(C(CCN2CCN(c3ccccc3)CC2)c2c(OC)cc(OC)c3ccc(=O)oc23)cc(OC)c1OC (centres undefined) | inactive
COc1ccc(Nc2ncnc3sc(-c4ccccc4)cc23)c(OC)c1 | 33.5% (active)
O=c1cc(CN2CCN(c3cccc(Cl)c3)CC2)c2cc3c(cc2o1)CCCC3 | inactive
COc1ccccc1C(c1nnnn1C(C)(C)C)N1CCN(Cc2ccccc2)CC1 (centres undefined) | 76% (active)
O=C(Nc1ccc(S(=O)(=O)N2CCCCC2)cc1)C1CCN(C(=O)c2ccc(F)cc2)CC1 | inactive
Cc1ccc(-c2csc(NCCc3nc4cc(Cl)c(Cl)cc4n3CCOCCO)n2)cc1 | 54% (active)
Clc1cccc(-c2nc3nc4ccccc4nc3n2Cc2ccco2)c1 | 32% (active)
COc1ccc(-c2oc(/N=C/N3CCCC3)c(C#N)c2-c2ccc(OC)cc2)cc1 | inactive
Cc1ccccc1N1CCN(Cc2nc(Cc3ccccc3F)no2)CC1 | inactive
Cc1ccc(SCC(=O)c2cc(C)c(OC(=S)N(C)C)c(C)c2)cc1 | inactive
O=C(Cn1cc(C(=O)c2cccs2)c2ccccc21)NCc1cccs1 | 39% (active)
CCC(C)(C)n1nnnc1C(c1cccs1)N1CCN(c2nc3ccccc3s2)CC1 (centres undefined) | 39% (active)
CCOC(=O)c1c(NC(=O)CCCN2CCOCC2)sc2c1CC(C)(C)OC2 | inactive
CC(C)(C)SCCSC1=CC(=O)CC(c2ccccc2)C1 (centres undefined) | inactive
Fc1cccc(Cl)c1CSc1ccc(-c2ccco2)nn1 | 67% (active)
Cc1cc(C=O)c(C)n1-c1ccc(NC2CCCCC2)c([N+](=O)[O-])c1 | 63% (active)
CCCCN(Cc1ccccc1)C(=O)C1CCN(Cc2sccc2C)CC1 | inactive
